Results: PubChem BioAssay AID1259343 (VanderVen Lab, College of Veterinary Medicine, Cornell …, 2017)
In all, about 6,200 compounds went through this assay and about 2,900 (47%) were called active. The set was probably picked from earlier hits. The list shows a part of the results. Unmarked numbers belong to inactive results. Rule as the data show it: active = inhibition above about 50%; inactive = the rest.

Assay: Mycobacterium tuberculosis growth inhibition, primary screen (AID 1259343)
Conditions: inhibition: at 10 µM, hits give high values; outcome: 10 uM

| SMILES | inhibition |
| --- | --- |
| CCCC1=NN(c2nc3ccccc3s2)C(=O)C1C(C)=Nc1ccc(C(=O)OCC)cc1 (stereo not given) | 98.8% (active) |
| CC(NC(=O)c1ccc(Cl)o1)c1ccc(C(F)(F)F)cc1 (stereo not given) | 85.3% (active) |
| COc1cc(/C=C/C(=O)Nc2cc(C)nn2-c2nc(C)c(C)c(=O)[nH]2)cc(OC)c1OC | 99.5% (active) |
| Cc1cc(NC(=O)c2ccc(-c3ccccc3)cc2)n(-c2nc(C)c(C)c(=O)[nH]2)n1 | 100% (active) |
| CCC(CO)NC(=S)N=P(c1ccccc1)(N(CC)CC)N(CC)CC (stereo not given) | 81.6% (active) |
| Cc1nc(-n2nc(-c3cccs3)cc2NC(=O)C2CC2)[nH]c(=O)c1C | -19.4% |
| COc1ccccc1CN(Cc1cccc(C(F)(F)F)c1)Cc1nc(C(=O)O)co1 | 9.16% |
| CNC(=O)c1ccc(CN(C)c2ccc(C(F)(F)F)cn2)cc1 | 56.7% (active) |
| Cc1cc(NC(=O)Cc2cc(-c3ccc4c(c3)CC(C)O4)on2)no1 (stereo not given) | 34.1% |
| O=C(Cc1c[nH]c2cccc(Br)c12)OCC1CC1 | -40.3% |
| CC(=O)c1cc(Cl)ccc1OCC(=O)Nc1ccc(C)cc1Br | 29.6% |
| O=C(O)CCCSc1ncnc2sc3c(c12)CCCC3 | 51% (active) |
| Cc1cc(=O)[nH]c(-n2nc(C)cc2NC(=O)c2ccc(-c3ccccc3)cc2)n1 | 100% (active) |
| Clc1ccccc1CSCc1csc(Cc2ccc3c(c2)OCO3)n1 | 11.8% |
| COc1ccc(Nc2ccc(Nc3ccc([N+](=O)[O-])cc3[N+](=O)[O-])cc2)cc1 | 94.7% (active) |
| C=C(C#N)C(O)c1ccc(-c2ccccc2)cc1 (stereo not given) | 27.8% |
| Nc1ccc(S(=O)(=O)Nc2ccnn2-c2ccccc2)cc1 | 55.2% (active) |
| Nc1ccc(Oc2cc(N)cc(Oc3ccccc3)c2)cc1 | -36.6% |
| Clc1ccc(NN=Cc2ccccn2)cc1Cl | 14.1% |
| CN(Cc1ccc(-n2cccn2)cc1)S(=O)(=O)c1cccs1 | 10.7% |
| O=C(NN=Cc1ccncc1)c1cc(-c2ccc(Cl)s2)[nH]n1 | 16.5% |
| O=C(Nc1ccc2c(c1)CN(C(=O)/C=C/c1cccs1)CC2)c1ccccn1 | 58.9% (active) |

| SMILES | inhibition |
| --- | --- |
| Cc1cc(NC(=O)C2c3ccccc3Oc3ccccc32)n(-c2nc3c(c(=O)[nH]2)CCC3)n1 | -27.3% |
| O=C(NS(=O)(=O)c1ccccc1)c1cccc(Cl)c1 | 88.3% (active) |
| CC(NC(=O)c1ccccc1F)c1ccc2c(c1)OCCO2 (stereo not given) | 36.9% |
| COCCNC(=O)N(C)CC1CCC(C)CC1 (stereo not given) | 8.33% |
| CCC/C=C/c1cccc(C(=O)NCC)c1 | 79.3% (active) |
| c1ccc(CCCc2nnnn2CC2CCOC2)cc1 (stereo not given) | 65.2% (active) |
| Cc1cn(Cc2csc(C(C)C)n2)cc1C#N | 1.23% |
| Cc1ccccc1-c1nnc(CN2CCCC3CCCC32)o1 (stereo not given) | 59% (active) |
| NC(CCCc1ccccc1)c1ccccc1 (stereo not given) | 15.7% |
| Fc1ccc(Cc2nc(CSc3c(F)c(F)cc(F)c3F)cs2)c(Cl)c1 | 50.2% (active) |
| FC(F)(F)c1nnc2ccc(NCCC3CCCC3)nn12 | 18% |
| CC(C(=O)NCc1cccs1)S(=O)(=O)c1ccc(C(F)(F)F)cn1 (stereo not given) | 14.3% |
| CC(C)c1ccc(O)c(NC(=S)NC(=O)c2cncc(Br)c2)c1 | 99.5% (active) |
| O=C(O)c1cc[c]([Hg][Cl])cc1 | 33.6% |
| Clc1ccc(C2CN(Cc3cc(-c4ccccn4)no3)CCO2)cc1Cl (stereo not given) | 21% |
| CCN1CCc2c(sc(NC(=O)c3ccc(C(C)=O)cc3)c2-c2nc3ccccc3s2)C1 | 5.96% |
| O=C(Nc1ccc(Oc2ccccc2)nc1)C1CCN(Cc2cccc3nonc23)CC1 | inactive |
| Fc1ccc(CN2CCC(Cc3ccc(-c4ccccc4)cc3)CC2)cc1C(F)(F)F | 59% (active) |
| CCOC(=O)c1ccccc1Nc1nnc(C(C)(C)C)c(=O)[nH]1 | 32.2% |
| C/C(=C/C(=O)C(C#N)c1nc2cc(Cl)ccc2s1)C1CC1 (stereo not given) | 63.6% (active) |
| O=C1N=c2ccccc2=C1N=Nc1c(O)[nH]c2c(Cl)cc(Cl)cc12 | 80% (active) |
| CCOc1ccc(OCCCOc2cccc(C)c2C)cc1 | 73.5% (active) |

| SMILES | inhibition |
| --- | --- |
| CC(C)C(=O)Nc1ccc(OCC(F)(F)F)c(C#N)c1 | -16.8% |
| O=C(CNC(=O)c1cccc(F)c1)N=Nc1c(O)n(CCc2ccccc2)c2ccccc12 | -16.1% |
| CC(=O)Nc1ccc(OC/C=C/c2ccccc2)cc1 | 87.3% (active) |
| O=C(Cc1ccsc1)N1CCN(Cc2cccc(-c3noc(-c4ccccc4)n3)c2)CC1 | 25.5% |
| C=C(C)NC(=S)Nc1nccs1 | 7.83% |
| Cc1cccc(-c2ccc(NC(=O)C3CCN(C(=O)c4nonc4C)CC3)cc2)c1 | 92.3% (active) |
| O=C1NC(=S)SC1=Cc1ccccc1OC(F)F | 81.1% (active) |
| COc1ccc2oc(=O)cc(-c3cc4cc(Br)ccc4o3)c2c1 | -2.37% |
| CCCn1cc(NC(=O)c2cc(-c3ccccc3)on2)cn1 | 85.3% (active) |
| O=C(Cc1ccc2c(c1)CCC2)NCCc1ccc2c(c1)OCCO2 | 37.8% |
| CCC(CC)C(=O)Nc1cc(-c2cccs2)nn1-c1nc(C)c(C)c(=O)[nH]1 | -21.5% |
| COCCNc1cc(C)nc2c(-c3ccc(Cl)cc3)cnn12 | 98.7% (active) |
| O=C(NNS(=O)(=O)c1ccc2c(c1)OCCO2)c1cc2c(s1)CCCCC2 | 20.9% |
| CC1CCCN(S(=O)(=O)NCc2ccccc2Cl)C1 (stereo not given) | -12.8% |
| O=C(Nc1sc2c(c1C(=O)O)CCCC2)c1cccnc1 | 70.5% (active) |
| CC(C(=O)Nc1ccccc1Cl)N1CCCC1c1ccsc1 (stereo not given) | 3.58% |
| C=CCNC(=O)C=Cc1cccs1 | 92.6% (active) |
| CCCc1cc(=O)[nH]c(-n2nc(C)cc2NC(=O)c2ccco2)n1 | 100% (active) |
| COc1ccc(-c2noc(COc3cccc4c3OCCO4)n2)cc1 | 51.6% (active) |
| CC(C)n1nccc1-c1nnc(NC(=O)c2ccccc2)o1 | 100% (active) |
| Cc1ccccc1C1CC(N(C(=O)c2ccc(Br)cc2)C2CC2)C1 (stereo not given) | 82.4% (active) |
| CCOC(=O)c1nn(-c2cccc(Cl)c2)c2nc(-c3cccs3)c(C#N)c(=O)n12 | 52.1% (active) |

| SMILES | inhibition |
| --- | --- |
| CCCCOc1ccc(C(=O)Nc2cc(C)nn2-c2nc(C)cc(=O)[nH]2)cc1 | 101% (active) |
| S=c1[nH]nc(-c2cccc(Br)c2)o1 | 62.1% (active) |
| Cc1cccc(-n2cc(CNCc3ccc(C)o3)c(-c3cccc(F)c3)n2)c1 | 46.5% |
| CCc1cc(=O)[nH]c(-n2nc(C)cc2NC(=O)C(C)C)n1 | 101% (active) |
| O=C(NCc1ccccc1F)c1cccc(COCC(F)(F)C(F)F)c1 | 68.7% (active) |
| CCOC(=O)c1cccc(NC(=O)NC/C=C(\C)CCC=C(C)C)c1 | 88.1% (active) |
| Cc1ccc(NC(=O)NC2CCC(C)CC2)cc1-n1cnnn1 (stereo not given) | -21.7% |
| Oc1c(Br)cc2oc3c(c2c1C=NCc1ccncc1)CCCC3 | 84% (active) |
| O=C1CCC(C(=O)Nc2ccc(Oc3ccccc3)cc2)N1 (stereo not given) | 29.5% |
| CCC(=O)c1ccc(OCc2cc(-c3ccccc3)on2)cc1 | 92.5% (active) |
| COC(=O)c1ccc2c(c1)S(=O)(=O)N(C1CCCCC1C)C2=O (stereo not given) | 81.4% (active) |
| O=C(NCc1ccc(Oc2ccc(F)cc2)cc1)C1CC=CCC1 (stereo not given) | 88.9% (active) |
| O=C(Cc1cc(-c2ccc(F)cc2F)on1)NCCc1ccccc1 | 93.5% (active) |
| O=C(O)c1ccccc1CSc1ccc(N2CCCCC2)cc1 | 34.9% |
| Cc1nc(N)sc1N=Nc1ccc(Br)cc1 | 23.2% |
| CCCc1nc2c(c(=O)c3ccccc3n2C)c(=O)n1CCc1ccccc1 | -32.5% |
| Cc1cc(=O)[nH]c(-n2nc(-c3cccs3)cc2NC(=O)c2ccco2)n1 | 99.9% (active) |
| CC(Oc1ccc(Cl)cc1Cl)c1nc(-c2ccncc2)no1 (stereo not given) | 43.3% |
| O=C(NNC(=O)c1cc(-c2ccccc2)no1)c1ccco1 | 96% (active) |
| CN(CC1Cc2ccccc2O1)C(=O)c1cc(COc2ccc3ncccc3c2)on1 (stereo not given) | 35.5% |
| CCC(=O)c1ccc(O)c(CC=C(C)C)c1 | 20.6% |
| Oc1ccc(-c2ccc(I)cc2)cc1 | 20.3% |

| SMILES | inhibition |
| --- | --- |
| O=C(CCl)N1CCC(Cc2ccccc2)CC1 | -0.35% |
| Cc1cccc(C2CC(C(=O)N(C)Cc3ccco3)CN(Cc3cccc(F)c3)C2)c1 (stereo not given) | 54.6% (active) |
| O=S(=O)(c1cccc(Cl)c1Cl)N1CCc2sccc2C1 | 17.2% |
| CCc1ccc(C(=O)NCc2cccc(C(=O)Nc3ccncc3)c2)o1 | 51.8% (active) |
| Fc1cccc(-n2[nH]nnc2=S)c1 | 90.8% (active) |
| COc1cccc(-c2noc(CSc3ncnc4sccc34)n2)c1 | 98.8% (active) |
| Fc1ccccc1-c1nnc(SCc2cccc3ccccc23)o1 | 85.9% (active) |
| CC(C)Oc1ccc(NC(=O)c2cc(Br)cn2C)cc1 | 23% |
| Cc1cccc(N2CCN(C(C)C(=O)Nc3cc(C)on3)CC2)c1 (stereo not given) | 85.9% (active) |
| Cc1c2cnnc(Sc3ccc(Cl)cc3)c2c(C)n1C | 64% (active) |
| CC(C)(CC(=O)O)CC(=O)N1CCC2(CC1)OCc1cc(-c3ccc(C(F)(F)F)cc3)ccc1O2 | 58% (active) |
| CCC(C)(C)NC(=O)c1ccc2c(c1)S(=O)(=O)c1ccccc1C2=O | 14.8% |
| Cc1cccc(C)c1Cn1c(C)c(C(=O)NCc2ccc(Cl)c(Cl)c2)sc1=O | 16.1% |
| COc1ccc(OCc2nc(C(=O)N3CCC3c3ccc(F)cc3)co2)cc1 (stereo not given) | 28.5% |
| C(=NNc1nc2ccccc2[nH]1)C(=NNc1nc2ccccc2[nH]1)c1ccccc1 | 79.8% (active) |
| O=C(NC1CCS(=O)(=O)C1)c1ccc(Br)o1 (stereo not given) | 10.7% |
| C(=NC1=NN(c2ccccc2)CC1)N1CCCCCC1 | -7.42% |
| COc1ccc(NC(=O)CSc2cc(C)ccc2C)cc1Cl | 88.7% (active) |
| Cc1ccn2c(=O)nc(SCc3ccc(Cl)cc3Cl)nc2c1 | 31.1% |
| O=C(c1ccc(Oc2ccccc2)cc1)C1CCCN(C(=O)c2cnsn2)C1 (stereo not given) | 64.4% (active) |
| CCc1cnc(-c2cccc(O)c2)nc1 | 87.9% (active) |
| CC1OC(=O)[C@@H](C(C)C)NC(=O)C(C(C)C)OC(=O)[C@H](C(C)C)NC(=O)C(C)OC(=O)[C@@H](C(C)C)NC(=O)C(C(C)C)OC(=O)[C@H](C(C)C)NC(=O)C(C)OC(=O)[C@@H](C(C)C)NC(=O)C(C(C)C)OC(=O)[C@H](C(C)C)NC1=O (stereo not given in full) | 101% (active) |
